Reference: the supplement of paper PMC8253809
Where “and” joins values, the source holds several entries; their conditions need not be identical. Identical values can stand only once.

Columns and labels:
Experiment in all cases: growth inhibition (% activity, log2 RLU normalised to DMSO / staurosporine); higher = more growth inhibition
Details in all cases: 33 µM
DIPGX29 = tested on: DIPGX29 (H3.3 K27M diffuse intrinsic pontine glioma line)
Method in brief: (§1)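 Approved drugs were tested in triplicate at a single final concentration of about 33 μM for 7 days at 37 °C, 5% CO2, on pHGG cell lines and H9-derived neural stem cells. Readout was CellTiter-Glo luminescence, log2-transformed and scaled per plate to % activity between solvent and positive control wells. The median over replicates gives the growth-inhibition value.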

DIPGX37 = tested on: DIPGX37 (H3.3 K27M diffuse intrinsic pontine glioma line)
Method in brief: as §1

DIPGX7 = tested on: DIPGX7 (H3.3 K27M diffuse intrinsic pontine glioma line)
Method in brief: as §1

DIPGX9 = tested on: DIPGX9 (diffuse intrinsic pontine glioma line)
Method in brief: as §1

HGGX39 = tested on: HGGX39 (paediatric high-grade glioma line)
Method in brief: as §1

HGGX6 = tested on: HGGX6 (H3.3 G34R paediatric high-grade glioma line)
Method in brief: as §1

HNSC = tested on: HNSC
Method in brief: as §1

SUDIPGIV = tested on: SUDIPGIV (diffuse intrinsic pontine glioma line)
Method in brief: as §1

SUDIPGVI = tested on: SUDIPGVI (diffuse intrinsic pontine glioma line)
Method in brief: as §1

SUDIPGXIII = tested on: SUDIPGXIII (diffuse intrinsic pontine glioma line)
Method in brief: as §1

Row | Structure (SMILES) | growth inhibition (DIPGX29) | growth inhibition (DIPGX37) | growth inhibition (DIPGX7) | growth inhibition (DIPGX9) | growth inhibition (HGGX39) | growth inhibition (HGGX6) | growth inhibition (HNSC) | growth inhibition (SUDIPGIV) | growth inhibition (SUDIPGVI) | growth inhibition (SUDIPGXIII)
1 | N[C@H](Cc1ccccc1)C(=O)O | 1.07% | 4.02% | 1.99% | 1.11% | 3.77% | 0.895% | 14.5% | 3.32% | 2.63% | 2.11%
2 | O=C(O)[C@H](CC(=O)N1C[C@H]2CCCC[C@H]2C1)Cc1ccccc1 | 0.852% | -5.28% | 0.289% | 1.86% | 1.09% | 0.619% | 1.48% | 1.74% | 1.16% | -1.34%
3 | CC[C@H]1OC(=O)C[C@@H](O)[C@H](C)[C@@H](O[C@@H]2O[C@H](C)[C@@H](O)[C@H](N(C)C)[C@H]2O)[C@@H](CCN2C[C@H](C)C[C@H](C)C2)C[C@@H](C)C(=O)/C=C/C(C)=C/[C@@H]1CO[C@@H]1O[C@H](C)[C@@H](O)[C@@H](OC)[C@H]1OC | -3.18% | -1.96% | -0.192% | -2.36% | -3.76% | -3.98% | 3.6% | -3.04% | -5.87% | 1.2%
4 | CC(C)c1nc(CN(C)C(=O)N[C@@H](CCN2CCOCC2)C(=O)N[C@H](CC[C@H](Cc2ccccc2)NC(=O)OCc2cncs2)Cc2ccccc2)cs1 | 3.78% | 0.997% | 0.492% | 2.24% | 2.07% | 1.63% | 1.95% | -0.101% | 3.61% | -0.613%
5 | COc1ccccc1OCC(O)CN1CCN(CC(=O)Nc2c(C)cccc2C)CC1 (stereo not given) | -3.85% and 2.95% | -0.299% and 2.63% | -1.1% and 4.84% | -2.23% and 2.88% | -2.5% and 3.07% | -1.8% and 1.36% | -2.11% and 14% | -2.68% and 2.7% | -1.9% and -0.296% | -2.34% and -1.26%
6 | NCCCC[C@H](N[C@@H](CCc1ccccc1)C(=O)O)C(=O)N1CCC[C@H]1C(=O)O | -0.869% | -1.25% | -0.813% | -0.846% | -1.12% | 1.27% | -1.56% | -0.401% | -1.38% | -4.08%
7 | CC(C(=O)O)c1ccc(C(=O)c2cccs2)cc1 (stereo not given) | -1.23% | -0.791% | -0.391% | -0.699% | -0.848% | 1.96% | -0.802% | -4.32% | 0.938% | -0.105%
8 | CCc1oc2ccccc2c1C(=O)c1cc(Br)c(O)c(Br)c1 | -0.0876% | 0.798% | -0.0754% | -1.64% | -0.416% | 0.0697% | -1.55% | -0.229% | 0.671% | 2.79%
9 | CCCSc1ccc2[nH]c(NC(=O)OC)nc2c1 | 7.72% | 7.1% | 6.94% | 11.9% | 15.5% | 7.25% | 61.3% | 19% | -3.32% | 4.87%
10 | CCn1nc(C(=O)O)c(=O)c2cc3c(cc21)OCO3 | 0.16% | 0.624% | -0.169% | -0.854% | 0.711% | 1.66% | 0.841% | -0.519% | -0.803% | 0.089%
11 | COc1cc(/C=C/C(=O)N2CCN(CC(=O)N3CCCC3)CC2)cc(OC)c1OC | -0.327% | 0.826% | -0.108% | -0.784% | 0.66% | -2.67% | 17.5% | 0.556% | -3.03% | -1.16%
12 | C=CC(=O)N1CCC[C@@H](n2nc(-c3ccc(Oc4ccccc4)cc3)c3c(N)ncnc32)C1 | 6.19% | 0.894% | 0.519% | 7.17% | 1.36% | 12.5% | 10.8% | -2.32% | 2.15% | -9.86%
13 | CC1Cc2ccccc2N1NC(=O)c1ccc(Cl)c(S(N)(=O)=O)c1 (stereo not given) | -2.32% | 0.265% | -1.54% | -0.538% | 0.759% | 0.259% | -4.15% | -2.59% | -1.16% | -1.46%
14 | COC(=O)C1=CO[C@@H](O)[C@@H]2C(CO)=CC[C@H]12 | -0.243% | 2.53% | -0.199% | 2.66% | -0.158% | 2.23% | -1.1% | -0.3% | -0.83% | 1.32%
15 | CCOc1nc2cccc(C(=O)OCc3oc(=O)oc3C)c2n1Cc1ccc(-c2ccccc2-c2noc(=O)[nH]2)cc1 | 0.179% | -1.86% | 1.02% | 0.141% | 0.998% | -2.04% | 16.6% | -1.36% | -4.87% | -1.75%
16 | CC(=O)O[C@@]12CO[C@@H]1C[C@H](O)[C@@]1(C)C(=O)[C@H](O)C3=C(C)[C@@H](OC(=O)[C@H](O)[C@@H](NC(=O)OC(C)(C)C)c4ccccc4)C[C@@](O)([C@@H](OC(=O)c4ccccc4)[C@H]21)C3(C)C | 8.91% | 8.27% | 8.76% | 19.3% | 24.5% | 15.8% | 55.1% | 21.6% | 8.93% | 6.64%
17 | COc1ccc(C(=O)CC(=O)c2ccc(C(C)(C)C)cc2)cc1 | -1.88% | -1.81% | -1.16% | -0.752% | -2.78% | -0.501% | -0.539% | -0.769% | -2.64% | -0.991%
18 | CCCN(CCC)S(=O)(=O)c1ccc(C(=O)O)cc1 | -1.26% | 2.49% | 0.672% | 0.0871% | 1.02% | -3.52% | 8.98% | 1.56% | -6.21% | 0.262%
19 | CCc1c(Cl)c(O)c(Cl)c(O)c1C(=O)O[C@H]1[C@H](O)[C@H](OC)[C@H](OC/C2=C\C=C\C[C@H](O)/C(C)=C/[C@H](CC)[C@@H](O[C@@H]3OC(C)(C)[C@@H](OC(=O)C(C)C)[C@H](O)[C@@H]3O)/C(C)=C/C(C)=C/C[C@@H]([C@@H](C)O)OC2=O)O[C@@H]1C | 0.669% | 2.16% | 0.835% | -0.411% | 9.09% | 0.0636% | 11.6% | 3.19% | 2.46% | 0.498%
20 | CO[C@H]1C[C@@H]2CC[C@@H](C)[C@@](O)(O2)C(=O)C(=O)N2CCCC[C@H]2C(=O)O[C@H]([C@H](C)C[C@@H]2CC[C@@H](O)[C@H](OC)C2)CC(=O)[C@H](C)/C=C(\C)[C@@H](O)[C@@H](OC)C(=O)[C@H](C)C[C@H](C)/C=C/C=C/C=C/1C | 6.5% | 0.955% | 6.15% | 16.4% | 10.5% | 10.3% | 10.4% | 4.5% | 6.53% | 0.792%
